Laboratory results from PubChem BioAssay.
Several values for one entry are separate records, joined by “and”; a condition that tells them apart may be missing. Equal values may be shown once. Activity calls are given as the source filed them.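 The calls were made as follows, unless noted: active = z-score of at least 1.8 in each of two replicates, scored against plate mean and spread of sample wells; inactive = the rest.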

Key:
[1] = yeast 75Q aggregation reduction – 75Q-TubU reporter (AID 1593); conditions: Yeast 75Q polyglutamine aggregation reporter
[2] = blockers of cytochrome c efflux from mitochondria – biochemical, purified mitochondria (AID 1603); conditions: stronger effect = lower value;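 also: mouse liver mitochondria challenged with calcium chloride; signal normalized to the plate average as 100%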
[3] = polyglutamine aggregate formation blockers (AID 1604); conditions: polyglutamine-induced protein aggregation inhibition assay; stronger effect = higher value; tested at 2.5 µM
[4] = P. berghei load reduction in hepatocytes – cell-based, HepG2, luciferase luminescence, HepG2 viability, primary screen (AID 624349; in the data active = parasite load remaining mostly below about 12%, no sharp cut-off; inactive = mostly above about 10%;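 also: 100% = mean of DMSO negative control wells on the same plate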); conditions: P. berghei liver stage in HepG2, luciferase luminescence, concentration not given here; parasite load remaining: stronger effect = lower value; viability: measured here: HepG2 viability without parasites
[5] = Wnt pathway potentiators raising nuclear beta-catenin – imaging, WNT3A-conditioned medium, mouse C2C12, NPC library, primary screen (AID 1117326; in the data active = nuclear beta-catenin stimulation mostly above about 4.2%, no sharp cut-off; inactive = mostly below about 10%); conditions: stronger effect = higher value
[6] = stimulators of insulin release from INS-1E, primary screen, cell-based, 5 mM glucose, NPC library (AID 1117329;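 active = compound raises insulin release from rat beta cells at 5 mM glucose, no numeric limit stated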); conditions: rat INS-1E insulin secretion, at 10 µM, stronger effect = higher value
[7] = growth inhibition of GSK3B-pretreated HCT116 cells – cell-based, CellTiter-Glo, 0.2 to 20 µM (AID 1117336;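 active = compounds lowering colon cancer cell viability after pretreatment blocking the GSK3B kinase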); conditions: HCT116 viability after GSK3B inhibitor, at 20 µM, stronger effect = higher value
[8] = inhibition of endothelial tube formation, primary screen, imaging, VEGF stimulated, CD31 staining, tube area, NPC library (AID 1117340;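 active = compound that reduces growth-factor-driven endothelial tube area in a mixed cell culture, no cutoff stated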); conditions: VEGF-stimulated ADSC/ECFC co-culture, at 10 µM, stronger effect = higher value
[9] = GLP1 release stimulators, primary, NCI-H716, NPC library (AID 1117341;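 active = compound raises GLP1 secretion from the human gut endocrine cells, with no numeric limit stated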); conditions: NCI-H716 cells, at 10 µM, stronger effect = higher value
[10] = HCT116 colon cancer cell growth inhibition, primary screen, CellTiter-Glo luminescence, NPC library (AID 1117342;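 active = compounds that lower survival of HCT116 colon cancer cells in the luminescence readout, no numeric limit stated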); conditions: at 20 µM (top of the series)
[11] = reduced SW480 viability measured with CellTiter-Glo, NPC library, primary (AID 1117343;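 active = compounds that lower viability of the colon cancer cells in the luminescence readout, with no numeric limit stated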); conditions: CellTiter-Glo luminescence; at 20 µM (top of the series)
[12] = NPC library primary testing for decreased DLD-1 cell viability via CellTiter-Glo (AID 1117346;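 active = compounds that lower survival of DLD-1 colon cancer cells in the luminescence readout, no cutoff given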); conditions: DLD-1 viability, CellTiter-Glo luminescence; at 20 µM (top of the series)
[13] = target: 6-phosphogluconate dehydrogenase, decarboxylating (Homo sapiens) (UniProt P52209); assay: inhibition of human phosphogluconate dehydrogenase – biochemical, recombinant enzyme, NADPH absorbance, primary screen (AID 1159550;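 active = at least 20% inhibition of 6-phosphogluconate dehydrogenase activity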); conditions: recombinant 6PGD, NADPH absorbance 341 nm; at 10 µM; stronger effect = higher value
Sequence of 6-phosphogluconate dehydrogenase, decarboxylating (Homo sapiens) (P52209 whole entry, looked up): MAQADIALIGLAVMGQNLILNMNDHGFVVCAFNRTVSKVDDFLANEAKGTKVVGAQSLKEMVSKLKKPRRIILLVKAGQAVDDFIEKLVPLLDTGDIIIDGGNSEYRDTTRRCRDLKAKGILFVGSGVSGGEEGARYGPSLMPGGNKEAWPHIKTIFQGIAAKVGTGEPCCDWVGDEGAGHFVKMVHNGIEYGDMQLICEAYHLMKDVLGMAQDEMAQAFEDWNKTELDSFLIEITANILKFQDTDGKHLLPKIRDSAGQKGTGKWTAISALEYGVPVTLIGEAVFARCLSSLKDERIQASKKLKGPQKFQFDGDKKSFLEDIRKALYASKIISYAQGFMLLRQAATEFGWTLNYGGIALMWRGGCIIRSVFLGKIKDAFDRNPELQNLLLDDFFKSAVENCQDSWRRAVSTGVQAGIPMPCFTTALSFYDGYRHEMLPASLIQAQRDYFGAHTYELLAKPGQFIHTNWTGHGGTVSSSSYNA

[14] = EMT-state selective cytotoxicity in co-culture – imaging, PC-3E GFP, TEM4-18 mCherry, primary screen (AID 1345086;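 active = compounds killing one labelled cell type while sparing the other, by normalised counts and ratio limits, not self-fluorescent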;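 as to all read-outs here: cells exposed to compound for 72 h before imaging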;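 as to red/green cell ratio (normalised): normalised mesenchymal count divided by normalised epithelial count so high means epithelial killing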); conditions: PC-3E GFP / TEM4-18 mCherry co-culture, imaging cell counts, at 1 µM; for red/green cell ratio (normalised): actives lie on both sides
[15] = tested on: Aerobactin synthetase IucA (Klebsiella pneumoniae hvKP1); assay: IucA enzyme inhibition, primary screen, biochemical, Spectrum library (AID 1346200; call rule not given here;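 also: 100% = wells without compound and 0% = wells lacking enzyme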); conditions: malachite green pyrophosphate, A620, at 8 µM, stronger effect = lower value
[16] = viability loss with induced miR-34 in A549 – imaging, A549 dox-inducible miR-34, nuclei and caspase counts, primary screen (AID 1347080;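 active = compounds whose cell count with miR-34 switched on is under 0.7 times the count with it off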); conditions: A549 miR-34 inducible, Hoechst nuclei count, 48 h
[17] = MELAS cybrid and Rieske KO viability enhancers – cell-based, MELAS cybrids, Rieske KO mouse fibroblasts, CellTiter-Glo, primary screen (AID 1508586;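 active = mean z-score across replicates of 1.96 or higher in either the MELAS or the Rieske mutant cell line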;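 also: z relative to plate mean and SD of compound and empty wells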); conditions: low glucose
[18] = target: NAD(+) hydrolase SARM1 (Homo sapiens) (UniProt Q6SZW1); assay: blocking NAD cleavage by SARM1 SAM-TIR – cell lysate, NAD-Glo luminescence (AID 1508614;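 active = compound whose remaining NAD level is above about 45 nM, limit read from the data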;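 also: higher remaining NAD means stronger inhibition of SARM1 NADase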); conditions: SAM-TIR HEK293T lysate NADase, at 1 µM, stronger effect = higher value
Sequence of NAD(+) hydrolase SARM1 (Homo sapiens) (Q6SZW1 whole entry, looked up, the tested form may be a part): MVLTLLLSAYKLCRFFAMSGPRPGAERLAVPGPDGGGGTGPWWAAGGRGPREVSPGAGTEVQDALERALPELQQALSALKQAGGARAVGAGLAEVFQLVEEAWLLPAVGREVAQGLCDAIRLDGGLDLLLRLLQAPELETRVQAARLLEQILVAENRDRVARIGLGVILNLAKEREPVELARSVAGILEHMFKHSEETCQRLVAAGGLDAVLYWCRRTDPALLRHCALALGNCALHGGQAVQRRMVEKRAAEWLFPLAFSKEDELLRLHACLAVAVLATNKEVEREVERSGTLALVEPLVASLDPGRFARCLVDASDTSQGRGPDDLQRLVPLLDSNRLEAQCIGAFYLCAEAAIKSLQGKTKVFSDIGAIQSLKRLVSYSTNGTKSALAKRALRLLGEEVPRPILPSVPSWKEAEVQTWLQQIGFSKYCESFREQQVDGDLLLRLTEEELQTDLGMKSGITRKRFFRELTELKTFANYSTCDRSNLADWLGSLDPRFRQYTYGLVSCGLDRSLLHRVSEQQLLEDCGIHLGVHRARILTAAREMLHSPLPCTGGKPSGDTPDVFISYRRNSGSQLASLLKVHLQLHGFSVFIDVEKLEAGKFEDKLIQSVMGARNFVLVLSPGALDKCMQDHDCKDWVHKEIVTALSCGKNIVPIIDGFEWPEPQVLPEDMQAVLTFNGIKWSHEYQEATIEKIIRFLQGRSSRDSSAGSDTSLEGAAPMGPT

[19] = target: Mitogen-activated protein kinase 7 (Homo sapiens) (UniProt Q13164); assay: Gal4-ERK5 driven luciferase induction – cell-based, HTS, primary screen (AID 1508626;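 active = luciferase signal above three times the same-plate solvent-only control wells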;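 also: luciferase driven by Gal4-ERK5 fusion binding five Gal4 sites before minimal TATA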); conditions: HeLa Gal4-ERK5 transactivation, 18 h, at 5 µM, stronger effect = higher value
Sequence of Mitogen-activated protein kinase 7 (Homo sapiens) (Q13164 whole entry, looked up, the tested form may be a part): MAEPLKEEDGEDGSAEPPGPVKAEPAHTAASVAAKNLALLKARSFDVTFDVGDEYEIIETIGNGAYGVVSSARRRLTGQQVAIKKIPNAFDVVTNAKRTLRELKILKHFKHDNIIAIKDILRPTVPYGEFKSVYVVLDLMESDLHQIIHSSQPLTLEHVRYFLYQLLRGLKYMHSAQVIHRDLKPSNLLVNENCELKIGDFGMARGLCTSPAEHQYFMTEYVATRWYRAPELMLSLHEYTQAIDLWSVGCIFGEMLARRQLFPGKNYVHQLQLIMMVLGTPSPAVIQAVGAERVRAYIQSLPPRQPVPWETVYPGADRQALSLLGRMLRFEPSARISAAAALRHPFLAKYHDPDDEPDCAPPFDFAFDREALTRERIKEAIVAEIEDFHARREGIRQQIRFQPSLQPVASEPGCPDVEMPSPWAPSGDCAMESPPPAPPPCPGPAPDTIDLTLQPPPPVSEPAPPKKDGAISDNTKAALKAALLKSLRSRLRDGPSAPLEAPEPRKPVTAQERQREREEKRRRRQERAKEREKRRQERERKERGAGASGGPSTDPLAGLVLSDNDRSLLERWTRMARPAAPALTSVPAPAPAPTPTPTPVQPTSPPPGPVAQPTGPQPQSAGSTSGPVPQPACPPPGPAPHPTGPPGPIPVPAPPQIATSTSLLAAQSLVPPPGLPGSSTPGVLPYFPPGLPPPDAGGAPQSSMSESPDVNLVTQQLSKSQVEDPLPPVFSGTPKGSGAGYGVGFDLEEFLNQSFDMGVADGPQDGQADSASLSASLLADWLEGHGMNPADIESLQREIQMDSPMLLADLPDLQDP

[20] = galactose survival enhancers in mitochondrial complex I cybrids – cell-based, galactose medium, ATP luminescence, primary screen (AID 1645843); conditions: complex I mutant cybrid cells, 72 h, stronger effect = higher value;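 also: positive z means more ATP and so rescue of galactose-driven cybrid death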
[21] = measured here: epithelial PC-3E GFP cell survival
[22] = measured here: mesenchymal TEM4-18 mCherry cell survival
[23] = MELAS cybrid survival, CellTiter-Glo 48 h, stronger effect = higher value
[24] = Rieske KO mouse fibroblast survival, CellTiter-Glo 72 h

c1ccc2nc(N3CCNCC3)ccc2c1 gave a score [1] of 1.22, a cytochrome c release ratio [2] of 0.9 and an inhibition of aggregation [3] of 63.9%. The parasite load remaining [4] was 73.5% (inactive) and 55.7% (inactive) and 53.7% (inactive), the viability [4] was 107% and 72.2% and 102% and the nuclear beta-catenin stimulation ([5]; at 10 µM) was 0.1% (inactive). The nuclear beta-catenin stimulation ([5]; stimulation, at 2 µM) was -1.9%, the insulin secretion stimulation [6] was 4% (inactive) and the viability decrease [7] was 41.7% (inactive). The tube area decrease [8] was -4.1% (inactive), the GLP1 secretion stimulation [9] was 3.6% (inactive) and the inhibition of viability [10] was 56.9% (active). The viability decrease (inhibition) [11] was 54.9% (active), the viability decrease (inhibition) [12] was 25% (inactive) and the inhibition [13] was 9.28% (inactive). The red/green cell ratio (normalised) [14] was 1.18 (inactive), the normalised cell number [14, 21] was 1.13 and the normalised cell number [14, 22] was 1.34. The activity remaining [15] was 124% (inactive), the fold change ([16]; stronger effect = lower value) was 0.855 (inactive) and 0.953 (inactive) and 0.849 (inactive) and the fold change ([16]; measured here: relative caspase fold change +Dox/-Dox) was 1.3 and 0.736 and 5.89. The cell count ([16]; measured here: total cells with miR-34 induction, stronger effect = lower value) was 9120 and 9090 and 11300, the cell count ([16]; measured here: total cells without miR-34 induction) was 10700 and 9530 and 13400 and the z-score [17, 23] was 0.387 (inactive). For the same compound, the z-score [17, 24] was 0.0895, the remaining NAD [18] was 10 nM (inactive) and the luciferase signal [19] was 28 AU (inactive). For the same compound, the z-score [20] was -0.47 (inactive).

With Nc1ccccc1 the nuclear beta-catenin stimulation ([5]; at 10 µM) was 0.6% (inactive), the nuclear beta-catenin stimulation ([5]; stimulation, at 2 µM) was 2% and the insulin secretion stimulation [6] was -2.4% (inactive). For the same compound, the viability decrease [7] was 4.9% (inactive), the tube area decrease [8] was -9.5% (inactive) and the GLP1 secretion stimulation [9] was 1.1% (inactive). For the same compound, the inhibition of viability [10] was -9.9% (inactive), the viability decrease (inhibition) [11] was 59.6% (active) and the viability decrease (inhibition) [12] was 26.8% (inactive).

CC(C)N(CCC(C(N)=O)(c1ccccc1)c1ccccn1)C(C)C (stereo unspecified) showed a score [1] of 1.39, a cytochrome c release ratio [2] of 1.18 and an inhibition of aggregation [3] of 70.4%. The nuclear beta-catenin stimulation ([5]; at 10 µM) was 0.5% (inactive), the nuclear beta-catenin stimulation ([5]; stimulation, at 2 µM) was 1.2% and the insulin secretion stimulation [6] was 0.8% (inactive). For the same compound, the viability decrease [7] was -17.4% (inactive), the tube area decrease [8] was 15.3% (inactive) and the GLP1 secretion stimulation [9] was -2.8% (inactive). For the same compound, the inhibition of viability [10] was -3.87% (inactive), the viability decrease (inhibition) [11] was 18.8% (inactive) and the viability decrease (inhibition) [12] was -13.7% (inactive). The inhibition [13] was 5.28% (inactive), the red/green cell ratio (normalised) [14] was 1.1 (inactive) and the normalised cell number [14, 21] was 1.22. The normalised cell number [14, 22] was 1.34, the activity remaining [15] was 102% (inactive) and the z-score [17, 23] was -0.238 (inactive) and 0.483 (inactive). The z-score [17, 24] was -0.211 and 0.374, the remaining NAD [18] was 10 nM (inactive) and the luciferase signal [19] was 32 AU (inactive). For the same compound, the z-score [20] was 0.14 (inactive) and 0.36 (inactive) and 1.19 (inactive).

With O=C(O)CCCc1ccc(N(CCCl)CCCl)cc1 the score [1] was -0.24, the cytochrome c release ratio [2] was 1.24 and the inhibition of aggregation [3] was 81.4%. The nuclear beta-catenin stimulation ([5]; at 10 µM) was 3.6% (inactive), the nuclear beta-catenin stimulation ([5]; stimulation, at 2 µM) was -1.1% and the insulin secretion stimulation [6] was -0.1% (inactive). The viability decrease [7] was 49.8% (inactive), the tube area decrease [8] was 87% (active) and the GLP1 secretion stimulation [9] was -0.8% (inactive). The inhibition of viability [10] was 8.83% (inactive), the viability decrease (inhibition) [11] was 3.9% (inactive) and the viability decrease (inhibition) [12] was 2.6% (inactive). For the same compound, the inhibition [13] was -1.4% (inactive), the red/green cell ratio (normalised) [14] was 0.75 (inactive) and the normalised cell number [14, 21] was 1.2. The normalised cell number [14, 22] was 0.9, the activity remaining [15] was 115% (inactive) and the z-score [17, 23] was -0.116 (inactive) and 0.451 (inactive). For the same compound, the z-score [17, 24] was -0.284 and -0.412, the remaining NAD [18] was 10 nM (inactive) and the luciferase signal [19] was 144 AU (inactive). The z-score [20] was -0.065 (inactive) and 0.565 (inactive).
